Assay results taken from ChEMBL document CHEMBL3433997, “St. Jude Leishmania screening dataset” (2016).

target: Glucose transporter (Leishmania mexicana) (UniProt O61059); assay: ST_JUDE_LEISH: Cytotoxicity at 2uM final concentration against transgenic Leishmania Mexicana promastigotes LmGT2 that are glucose transport deficient and complemented with the L. Mexicana glucose transporter 2. Activity is measured by DNA content using SYBR green in vitro; format: functional

First: C[C@H](Cc1ccc(S(=O)(=O)c2ccc(C[C@@H](C)NC[C@H](O)c3cccc(Cl)c3)cc2)cc1)NC[C@H](O)c1cccc(Cl)c1
Second: Cc1cccc2nc(-c3cccc(-c4ccc(CNCCNC(=O)c5ccnn5C)cc4)c3)[nH]c12
The inhibition of the first is higher: 2.18% for the first, -2.92% for the second.

First: O=C(Nc1ccc(Cl)cc1)c1ccc(CN2CCCN(Cc3ccc(F)cc3)CC2)cc1
Second: O=C(Nc1ccc2c(c1)CCC2)c1ccc(CN2CCCN(Cc3cccc(O)c3)CC2)cc1
The inhibition of the first is lower: 0.03% for the first, 9.95% for the second.

Going from COc1ccc2nccc([C@@H](O)CN3CCC(NCc4ccc5nc[nH]c(=O)c5c4)CC3)c2c1 to COc1cc(F)c2ncc(Cl)c([C@@H](O)CN3CCC(NCc4ccc5c(n4)NC(=O)CO5)CC3)c2c1, the inhibition rises from -1.45% to 2.71%.

Compared with Cc1ccc(Nc2nc3cc(Nc4ccnc(Nc5cccc(CS(C)(=O)=O)c5)n4)ccc3o2)cc1, Oc1ccc(Nc2nc(NCc3ccccc3)c3ccccc3n2)cc1 is higher in inhibition: 0.38% for the first, 10.6% for the second.

First: O=C(Nc1ccccc1)Nc1cccc(-c2nn3c(OCC4CCCCN4)cccc3c2-c2ccncc2)c1 (stereo not drawn)
Second: Cc1ccc(NC(=O)Nc2ccccc2)cc1-c1ccc(C(=O)Nc2ccncc2)cc1
The inhibition of the first is lower: 1.3% for the first, 9% for the second.

Going from O=C(Nc1ccc(F)cc1)NC1CCN(c2ccnc3cc(Cl)ccc23)C1 (stereo not drawn) to NC1CCN(CCNCc2cccc(-c3ccc(-c4nc5cc(F)ccc5[nH]4)cc3)c2)C1 (stereo not drawn), the inhibition rises from -1.87% to 6.13%.

Going from CN(C(=O)Cc1ccc(Cl)cc1)C1CCN(CCCCCNC(=O)/C=C/c2ccc(Cl)c(Cl)c2)CC1 to O=C(/C=C/c1ccc(Cl)c(Cl)c1)NCCCCCN1CCCN(C(=O)Nc2ccc(Cl)cc2)CC1, the inhibition falls from 1.99% to 0.01%.

Going from COc1ccc(CCNCCCCCNCCCc2ccc(Cl)cc2)cc1OC to COC(=O)CCCCOc1c(OC)cc(Cc2cnc(N)nc2N)cc1OC, the inhibition rises from 0.25% to 7.7%.

First: CC(C)CNc1c2c(nc3cnn(-c4c5c(nc6cn[nH]c46)CCCC5)c13)CCCC2
Second: COc1ccc(CNC(=O)C2Cc3ccccc3CN2Cc2ccc3ccccc3c2)cc1 (stereo not drawn)
The inhibition of the first is lower: -2.14% for the first, -0.58% for the second.

Going from Cc1cc(=NN=CC=Cc2ccccc2)c2ccccc2[nH]1 to O=C(CCc1c[nH]cn1)Nc1ccc(-c2ccc(-c3nc4ccccc4[nH]3)cc2)cc1, the inhibition rises from 0.81% to 15.2%.

Compared with O=C(Nc1cccc(-c2cccc(-c3nc4cc(F)ccc4[nH]3)c2)c1)Nc1ccc(F)c(F)c1F, O=C1O[C@H](c2ccccc2)[C@H](c2ccccc2)N(C(=O)OCc2ccccc2)[C@H]1Cc1ccccc1C1CCCC1 is lower in inhibition: 7.83% for the first, 1.27% for the second.

COc1ccc(-c2cnc(N)nc2N)cc1Cl gave an inhibition of 2.06%.
